# Shown are actives, neighbours in structure and some others; about 1.2% of the full set was active somewhere.
# uPA surface inh: blocks generation of uPA at the cell surface. cell surface uPA generation assay, qHTS. 0.31% of 330,000 active. Potency, µM (highest dose often 38.3 µM), for inactives: top-dose activity change, negative = inhibition, hits mostly inhibitors; active means well fitted inhibition curve with a large enough effect; inconclusive means small, poorly fitted or top-dose-only effect; inactive means no such curve, though single readings can be large or run the other way; tested in mouse RAW 264.7 cells; further: potency means the concentration at half of the fitted maximal effect; on the % scale 0 is the no-effect control and ±100 the full control effect; nearly all actives have a fitted effect of over 55% in size
# gsp antagonist: antagonists of gsp mutant (McCune-Albright syndrome); 0.4% of 340,000 active; Potency, µM (top dose mostly 76.9 µM), for inactives: top-dose activity change, negative = inhibition, usual class: inhibitors; gsp-mutant cells, cAMP HTRF, 30 min; calls by dose curve; cell line not stated here;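 further: intracellular cAMP measured with PDE inhibitor Ro 20-1724 present during compound exposure; potency means the concentration at half of the fitted maximal effect; on the % scale 0 is the no-effect control and ±100 the full control effect; nearly all actives have a fitted effect of over 65% in size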
#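 Cells, 2000/well, grown 16–24 h in DMEM 10% FBS with 0.5 mg/ml G418, then compounds plus […] (300 uM addition stock), 30 min at 37C. cAMP read by HTRF (cAMP-d2 and anti-cAMP antibody-K in lysis buffer) after 30 min RT.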
# TSHR antagonist: human thyrotropin receptor antagonism. P16473. TSHR-expressing cells, TSH-stimulated cAMP HTRF, 2 h; hits give low values. activity change, negative = inhibition, % at 11.5 µM. 0.2% of 330,000 active;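 active means activity change below a set negative limit, meaning inhibition stronger than a set level, cut at about -70% in these data; inconclusive means activity change between two set negative limits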; further: on the % scale 0 is the no-effect control and ±100 the full control effect
# Target sequence (P16473 whole entry, looked up): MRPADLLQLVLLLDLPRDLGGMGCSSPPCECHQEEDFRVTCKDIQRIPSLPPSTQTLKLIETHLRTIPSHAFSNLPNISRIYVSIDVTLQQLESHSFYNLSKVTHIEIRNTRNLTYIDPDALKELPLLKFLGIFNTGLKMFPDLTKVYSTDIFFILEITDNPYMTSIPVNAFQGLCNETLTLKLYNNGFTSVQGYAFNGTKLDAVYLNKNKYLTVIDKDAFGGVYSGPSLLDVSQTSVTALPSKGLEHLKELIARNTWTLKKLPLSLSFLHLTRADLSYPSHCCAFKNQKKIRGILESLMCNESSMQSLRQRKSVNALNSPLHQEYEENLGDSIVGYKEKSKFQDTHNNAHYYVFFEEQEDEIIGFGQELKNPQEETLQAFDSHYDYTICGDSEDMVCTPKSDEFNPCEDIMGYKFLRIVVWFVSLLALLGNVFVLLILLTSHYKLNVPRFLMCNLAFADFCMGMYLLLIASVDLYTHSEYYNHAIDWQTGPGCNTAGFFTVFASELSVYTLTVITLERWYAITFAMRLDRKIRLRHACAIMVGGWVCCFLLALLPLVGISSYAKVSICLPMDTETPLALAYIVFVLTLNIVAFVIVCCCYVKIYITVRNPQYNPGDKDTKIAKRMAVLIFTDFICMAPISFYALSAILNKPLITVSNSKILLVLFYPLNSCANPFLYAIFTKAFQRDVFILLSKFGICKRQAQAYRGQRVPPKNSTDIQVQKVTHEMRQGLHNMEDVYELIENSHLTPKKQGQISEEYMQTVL
#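 TSHR-expressing cells were treated with compounds, then stimulated with TSH at EC80 (4nM final) for 2 hours at 37 deg C. Cellular cAMP was measured by HTRF competition between lysate cAMP and cAMP-d2 for a cryptate-labelled anti-cAMP antibody.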
# MmCpn inh: inhibitors of Methanococcus maripaludis chaperonin TRiC (MmCpn); AID 504842; Potency, µM (highest dose often 76.9 µM), without a hit: at the top dose activity, negative = inhibition, most hits filed as inhibitors; 0.031% of 330,000 active; purified Mm-Cpn ATPase, ADP Transcreener TR-FRET; active means well fitted inhibition curve with a large enough effect; inconclusive means small, poorly fitted or top-dose-only effect; further: potency means the concentration at half of the fitted maximal effect; on the % scale 0 is the no-effect control and ±100 the full control effect; nearly all actives have a fitted effect of over 80% in size
#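 ATPase turnover read by TR-FRET ADP competition (Eu cryptate antibody/ADP-d2, 665/590 nm): 10uM ATP final, 25nM Mm-CPN final, 30 min 37degC after 10-min compound preincubation, pH 7.4 Tris/KCl/MgCl2/DTT buffer.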
# gsp ag: agonists of gsp mutant (McCune-Albright syndrome). 0.13% of 340,000 active. Potency, µM (highest dose often 76.9 µM), without a hit: at the top dose activation (cAMP increase), actives largely listed as activators. gsp mutant cells, cAMP HTRF, 30 min; active means well fitted activation curve with a large enough effect; inconclusive means small, poorly fitted or top-dose-only effect, or another doubt; inactive means no such curve, though single readings can be large or run the other way; cell line not stated here;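 further: phosphodiesterase inhibitor Ro 20-1724 added with compounds to block cAMP breakdown; potency means the concentration at half of the fitted maximal effect; nearly all actives have a fitted effect of over 60% in size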
#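 Cells in DMEM/10% FBS with G418 were pretreated with compounds in DMSO plus […] (300 uM stock) for 30 min at 37C. cAMP was measured by HTRF (cAMP-d2 plus anti-cAMP antibody-K) after 30 min at room temperature.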
# CCT chaperon mod: cytosolic chaperonin activity modulation. purified chaperonin ATPase assay, HTRF ADP detection, 30 min. activity change, % (concentration not given with the values), hits read low. 0.3% of 360,000 active. AID 651819; in the data active means activity change below about -30%; further: on the % scale 0 is the no-effect control and ±100 the full control effect
#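 Nucleotide hydrolysis assay: TRiC at 20–40 nM final (set by batch activity) with 10 uM ATP, 30 min at 37 °C, in presence of 76 uM compound. Detection by competitive ADP HTRF, 30 min ambient.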
# * = called active by the depositor; ? = inconclusive; . = no result given; [ ] = dose if it differs, or a comment.
SMILES,uPA surface inh,gsp antagonist,TSHR antagonist,MmCpn inh,gsp ag,CCT chaperon mod
CCN(CC)S(=O)(=O)c1ccc(N/N=C/c2ccc(O)cc2)nc1,-15.1%,-6.2%,-6.5,0.2%,5.7%,0.3
Cc1ccc(Sc2c([N+](=O)[O-])c(=O)n(C)c3ccccc23)cc1,?,?,-72.6*,-1.3%,7.2%,-1.6
Cc1ccc(-c2nnc3ccc(SC(C)C(=O)O)nn23)cc1 (centres undefined),2.0%,15.0%,3.7,-4.4%,10µM*,-2.2
Cc1ccn2c(=O)nc(SCC(=O)NC3CCCCC3)nc2c1,-0.2%,8.2%,.,1.8%,-2.5%,-3.4
CCOc1ccc(NC(=O)CN(C)C(=O)CCNC(=O)c2ccccc2Cl)cc1OCC,2.1%,-16.3%,9.7,-3.3%,-20.6%,-44.4*
COc1ccc(-n2nc3c(c2NC(=O)COc2ccccc2)CS(=O)(=O)C3)cc1,-3.3%,-6.4%,-4.2,0.7%,0.7%,-1.1
C=C(C)COc1ccc(-c2ncnc(C(F)(F)F)c2-c2ccccc2)c(O)c1,4.8%,-3.4%,-8.1,-0.2%,0.7%,0.2
COc1ccc(-c2nnc3c4ccccc4c(C)nn23)cc1,.,7.8%,-3.4,0.4%,9.2%,0.8
CCCCN(CCCC)CCNC(=O)c1cn(CC)c2ccc(S(=O)(=O)N3CCCC3)cc2c1=O,-2.4%,3.2%,4.7,-5.7%,10.9%,-81.6*
CCc1cccc(CC)c1NC(=O)Cn1c(-c2ccccc2Cl)nc2ccccc21,-1.4%,-17.4%,-2.4,2.1%,13.7%[15.4 µM],-1.5
CC(=O)c1ccc(OCc2cc(C(=O)N(C)Cc3ccon3)no2)cc1,7.2%,-2.2%,3.0,-1.3%,-40.2%,1.7
CC(=O)Nc1ccc(S(=O)(=O)N2c3ccc(F)cc3CCC2C)cc1 (centres undefined),4.47µM*,13.9%,.,.,-7.6%,-1.8
Cn1c(Cn2nnc3ccccc32)nnc1SCC(N)=O,-3.5%,2.5%,19.8,0.9%,-6.5%,-0.9
O=C(CSc1ccc(-c2ccc(F)cc2)nn1)N1CCN(c2ccccc2)CC1,-1.4%,7.1%,3.6,0.3%,15.9%[15.4 µM],-0.7
COc1ccc(-c2ccc3c(c2)S(=O)(=O)c2cccc(C(=O)O)c2C3=O)cc1OC,14.4%,-1.6%,13.5,2.5%,-8.8%,-2.1
Cc1cccc2c1OCC/C2=N\NC(=O)COc1ccccc1,.,-22.8%,44.4,1.2%,1.6%,-31.8*
COC(=O)c1ccc2c(=O)n(CCCCCC(=O)N3CCN(c4ccccc4)CC3)c(=O)[nH]c2c1,-2.5%,8.91µM*,4.8,-0.6%,0.7%,-2.1
CC(=O)OCCCNc1cc(Sc2nc3ccccc3s2)c2nonc2c1[N+](=O)[O-],-1.6%,12.8%,-3.5,0.7%,13.3%,-0.5
CCc1nnc(NC(=O)CSc2nccn2-c2ccccc2)s1,2.5%,2.2%,-1.8,4.5%,4.0%[15.4 µM],-38.4*
CC1Cc2ccccc2N1S(=O)(=O)c1cccc(C(=O)N2CCCCC2)c1 (centres undefined),-3.9%,1.6%,-15.8,0.6%,-6.9%[15.4 µM],-0.7
CN(C)S(=O)(=O)n1cnc([C@H]2c3c(ncn3Cc3ccccc3)C[C@H]3COC(=O)[C@@H]32)c1,-5.2%,50.1µM*,17.8,-9.9%,-7.3%,-2.8
COC(=O)CN1C(=O)COc2ccc(S(=O)(=O)N3CCOCC3)cc21,-0.4%,5.4%,5.9,0.9%,5.3%,-5.3
CCOC(=O)c1cnc2ccc(OCC)cc2c1NCc1ccccc1,-9.7%,14.1µM*,-11.9,-0.1%,23.9%,-0.4
Cc1ccccc1Oc1nnc(-c2cccs2)c2ccccc12,-4.4%,25.1µM*,-1.3,-3.9%,7.8%[15.4 µM],-1.8
CCN(CC)S(=O)(=O)c1cccc(NC(=O)CC2CCCC2)c1,2.8%,-1.5%,-7.7,2.8%,-27.1%[15.4 µM],2.3
SMILES,uPA surface inh,gsp antagonist,TSHR antagonist,MmCpn inh,gsp ag,CCT chaperon mod
CCN(CC(=O)NCc1ccc(Cl)cc1)C(=O)CSc1ccc(Br)cc1,-5.2%,39.8µM*,6.8,2.7%,19.5%,-0.9
Cc1nn(CC(=O)N2CCC(C)CC2)c(=O)c2cccn12,?,0.2%,13.9,0.0%,?,-55.0*
COc1ccc(Nc2nc(-c3sc(C)nc3C)cs2)c(OC)c1,4.47µM*,-6.1%,-26.7,-12.0%,-4.9%,-14.1
Cc1cc(SC(C)C(=O)Nc2ncc(Cl)cc2Cl)nc2ccccc12 (centres undefined),-8.6%,3.6%,0.8,-1.5%,?,0.2
CCN(CC)C(=O)c1sc(NC(=S)N2CCN(C(=O)C3CCCO3)CC2)c(C(=O)OC)c1C (centres undefined),2.2%,-26.7%,-38.5,-2.0%,15.4%,-2.5
C[C@]12c3[nH]c4ccccc4c3CCN1C(=O)C(CC(=O)NCc1ccco1)C[C@@H]2C(=O)N1CCCCC1 (some centres undefined),6.31µM*,1.9%,-12.8,3.9%,.,-3.1
O=C(CN1C(=O)c2ccc(Br)cc2C1=O)NCC1CCCO1 (centres undefined),-7.7%,13.1%,41.2,0.0%,7.08µM*,0.6
O=C(Cn1cnc2c(cnn2-c2ccc(F)cc2)c1=O)NCC1CCCO1 (centres undefined),-8.8%,9.2%,-8.2,-1.6%,?,-5.4
C[C@@H](C(=O)Nc1ccc2ccccc2c1)[C@H]1C[C@]1(C)[C@H](NS(=O)(=O)c1ccc(-c2ccccc2)cc1)c1ccccc1,19.9%,3.1%,0.2,-6.6%,.,-0.8
CCn1c(SCC(=O)N2CCN(c3ccccc3)CC2)nnc1-c1c[nH]c2ccccc12,7.94µM*,?,-7.2,-0.1%,26.5%,-0.8
CCn1c(O)c(N=NC(=O)CNC(=O)Cc2ccccc2)c2ccccc21,2.1%,-6.4%,5.9,-0.7%,1.1%,1.9
O=C(CSc1ncc(-c2ccccc2)nn1)NCc1ccco1,-7.1%,-4.8%,2.6,-1.2%,?,-91.5*
O=C(CCc1nnc2n(Cc3ccc(Cl)cc3)c(=O)c3ccccc3n12)N1CCN(c2ccccn2)CC1,-5.3%,-12.0%,-133.6*,?,?,-1.3
COC(=O)c1cccc(Nc2c3c(nc4ccccc24)CCC3)c1,-19.2%,-9.8%,-1.1,-0.4%,-2.1%[15.4 µM],0.6
CC(C)c1nc2n[nH]c(N)c2c2c1CCCC2,-1.0%,-15.0%,-6.8,-0.2%,-20.0%,2.4
O=C(CCc1nnc2n(Cc3ccc(Cl)cc3)c(=O)c3ccccc3n12)NCCN1CCCC1,-1.5%,6.1%,-4.6,2.2%,27.1%,-1.6
N#Cc1c(NC(=O)Cn2c(=O)oc3ccccc32)oc(-c2ccccc2)c1-c1ccccc1,3.5%,-5.1%,76.9,0.8%,-3.3%,-0.8
Cc1cc(C(F)(F)F)nn1CC(=O)Nc1cccnc1,12.3%,0.7%,13.5,0.7%,-1.0%,-41.0*

# Assay outcomes from PubChem.
